A1 inh: inhibitors of the anti-apoptotic protein A1, read as caspase activation; MEF A1-2A-BIM cells, Caspase-Glo 3/7 luminescence, 3 h; percent of clofoctol response, vehicle zero; caspase activation, % (concentration not given with the values); 330,000 compounds, 0.066% hits;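 active means over half of replicate activation scores above 10%, or exactly half above 10 with the replicate mean above 10; inconclusive means replicate mean below 10 yet half the replicates above 10; inactive means over half of replicates below 10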
ALR inh: inhibitors of human sulfhydryl oxidase ALR; P55789; purified ALR, DTT oxidation, H2O2 HRP-luminol luminescence; inhibition, % (concentration not given with the values); 290,000 compounds, 3.8% hits; AID 485317;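 active means mean replicate inhibition above about 79%, with every replicate also reaching it, limit read from the data; inconclusive means only one of the two criteria met; inactive means mean below limit and not every replicate reaching it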
Target sequence (P55789 whole entry, looked up): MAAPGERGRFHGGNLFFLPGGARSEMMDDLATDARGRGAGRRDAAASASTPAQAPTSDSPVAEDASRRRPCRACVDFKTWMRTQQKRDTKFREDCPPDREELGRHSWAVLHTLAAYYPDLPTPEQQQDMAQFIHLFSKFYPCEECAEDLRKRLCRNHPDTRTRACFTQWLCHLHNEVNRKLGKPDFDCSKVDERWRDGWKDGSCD
AHR activator: human AHR activation | P35869 | AHR-responsive luciferase reporter cells, luminescence | activation, % at 5 µM | 320,000 compounds, 2.5% hits; in the data active means activation above about 47%
VLA-4 inh: inhibition in a human VLA-4 binding assay; P13612; 330,000 compounds, 0.2% hits; VLA-4 expressing cells, ligand binding flow cytometry; inhibition, % (about 7 µM as worked out from the volumes in the protocol); in the data active means inhibition above about 50%
Efflux pump inh: antifungal efflux pump inhibition, Nile Red retention | inhibition, % at 10 µM | 330,000 compounds, 0.44% hits | S. cerevisiae Candida pump triplex;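 active means plate passing quality check with inhibition over a set limit, or well fluorescence over plate mean plus 4 SD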;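 further: Nile Red retained in pooled yeast measured as flow cytometry median fluorescence; higher means more Nile Red kept so more efflux inhibition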
Mot1-301 SUMO: inhibitors of SUMOylation pathway: yeast Mot1-301 growth rescue; AID 2716; growth rescue, % at 18.8 µM; 320,000 compounds, 1% hits; S. cerevisiae Mot1-301 growth rescue, ATP luminescence, 38.5C; percent above DMSO median, 100 means doubled;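 active means every valid replicate shows activation above 250% relative to neutral control wells; inactive means the rest, any valid replicate at or below 250%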
Large screens that a line does not name were inactive. Hits are enriched below; roughly 7.2% of the tested compounds scored in any of these assays.

COc1cccc(NC(=O)c2cccc(S(=O)(=O)N3CCN(Cc4ccccc4)CC3)c2)c1	none
Cc1cccc(N2CCN(C(=O)c3ccc4ccccc4c3)CC2C)c1 (stereo not drawn)	none
O=C(CSc1nc(=O)n(CCCN2CCOCC2)c2c1CCCC2)Nc1ccc(Cl)cc1	ALR inh 96.0
CCCN1C=CC(=C/C=C(\C#N)C(=O)OCC)C=C1	ALR inh 99
CCc1cc(C(=O)c2ccc(OC)cc2)c(N)s1	ALR inh 99
CC(=O)Nc1cccc(C(=O)/C=C/c2cccs2)c1	ALR inh 97
COC(=O)C(C)Sc1nc2c(c(=O)n(C)c(=O)n2C)n1CCC(C)C (stereo not drawn)	Mot1-301 SUMO 961
CCC(CC)C(=O)N1CCN(c2ccccc2)CC1	ALR inh 98.2
Cc1ccccc1CSCC(=O)NC1CCCC1	none (no result: ALR inh)
Cc1ccccc1-c1nc2cc(Cl)ccc2o1	AHR activator 74.9
COc1ccc(N2CCN(C(=O)CCCn3nnnc3CN3CCOCC3)C(C)C2)cc1 (stereo not drawn)	ALR inh 99
Nc1ccc2oc3ccc(N)cc3c(=O)c2c1	ALR inh 99.2
Fc1ccc(-c2noc(C3CCN(Cc4cccnc4)CC3)n2)cc1	Mot1-301 SUMO 848
CCOc1ccc(-c2csc(NC(=O)CSCC(=O)O)n2)c2ccccc12	none
COc1ccc(/C=N/NC(=O)c2ccoc2C)cc1O	ALR inh 99.4
Cc1cc(=O)oc2c3c(cc(OCC(=O)NCc4ccncc4)c12)OC(C)(C)CC3	none (no result: ALR inh)
Clc1ccc(/C=N/Nc2ncnc3nc[nH]c23)cc1	ALR inh 93, AHR activator 66 (no result: Mot1-301 SUMO)
COc1ccc2nc(N3CCCC3)[nH]c2c1	ALR inh 96
CC(C)OCCCNC(=O)Cc1ccc(Br)cc1	none
COCCC(=O)N1CCC(Oc2ccc(C(=O)N3CCC(N(C)C)C3)cc2)CC1 (stereo not drawn)	none
COc1ccc(C(=O)COC(=O)CSCc2c(C)noc2C)cc1OC	ALR inh 97.7
COc1cc(/C=C2/SC(=S)N(CC(=O)Nc3cccnc3)C2=O)cc(OC)c1OC	AHR activator 51.5
CCOC(=O)C1CCCN(C(=O)c2cccc(S(=O)(=O)N(Cc3ccccc3)c3ccccc3OC)c2)C1 (stereo not drawn)	none
COc1ccc(-c2c(C3=CCCCC3)oc3ccc(-c4ccc5c(c4)OCO5)cc23)cn1	none
CC(C)(C)S(=O)(=O)c1cnc(N2CCCC2)nc1N	none
COc1ccccc1S(=O)(=O)Cc1ccc(C(=O)N2CCN(c3ccc(C)cc3)C(C)C2)o1 (stereo not drawn)	none
Nc1nc2nc(-c3ccccc3)cc(C(F)(F)F)c2s1	AHR activator 68
CC1CCC(NC(=O)C(=O)Nc2ccc3c(c2)OCO3)CC1 (stereo not drawn)	AHR activator 49
CCOC(=O)C1CCN(C(=O)CS(=O)Cc2nc(-c3ccc(C)cc3)oc2C)CC1 (stereo not drawn)	ALR inh 100 (no result: A1 inh)
CCCCn1cnc2cc(NCc3cccc(OC)c3O)ccc21	none
O=C(C1CCN(Cc2ccc(F)cc2)CC1)N(CCc1ccccc1)Cc1ccccc1	none
C=CCn1c(N)c(-c2nc3ccccc3n2C)sc1=S	ALR inh 90
CC(=O)Nc1cccc(NC(=O)c2oc3ccccc3c2C)c1	AHR activator 113
CC1=NN=C(c2ccccc2)C(c2c[nH]c3ccccc23)N1O (stereo not drawn)	AHR activator 68.1
Cc1ccc(S(=O)(=O)CCC(=O)OCC(=O)NC2CCS(=O)(=O)C2)cc1 (stereo not drawn)	none
CC(=O)c1c(C)[nH]c(C(=O)Nc2ccccc2Cl)c1C	AHR activator 59.1
COc1cccc(-c2noc(-c3ccoc3C)n2)c1	AHR activator 69.3
CCN(CC)CCCNC(=O)/C=C/C(=O)O	none
CCN1C(=O)c2cccc3c(S(=O)(=O)Nc4ccc(O)c(C(=O)O)c4)ccc1c23	ALR inh 97.6
COc1ccc(/C=C2/C(=O)N(c3c(F)c(F)c(F)c(F)c3F)N=C2C)cc1	ALR inh 90
CC(CCc1ccccc1)NC(=O)C(=O)NCCc1ccccc1 (stereo not drawn)	none
COc1ccc(NC(=O)c2ccc(Br)o2)c([N+](=O)[O-])c1	none
O=C1CCCN1CCCNC(=S)Nc1ccccc1	none
COc1ccc(OC)c(-c2csc(NC(=O)CSCc3c(C)noc3C)n2)c1	ALR inh 98.0
COc1ccc2[nH]c(C)c(CCN(Cc3cccs3)C(=S)Nc3ccc(F)cc3)c2c1	none
CCCCCN1C2=NCCN2c2ccccc21	ALR inh 96.3
Cc1ccnc(NC(=O)CCC(=O)N(CC(=O)NC(C)(C)C)Cc2ccc3c(c2)OCO3)c1	none (no result: ALR inh)
Cc1ccc(CNC(=O)C(=O)NCC2OCCN2C(=O)c2cccs2)cc1 (stereo not drawn)	none
O=C(NCc1cccs1)C(=O)NCC(c1ccco1)N1CCN(c2ccccc2)CC1 (stereo not drawn)	ALR inh 97.8
CCOc1ccccc1/C=N/Nc1cc(C)nc2ccc(C)cc12	none
COc1ccc(NC(=O)CSc2nc3ccccc3nc2N2CCOCC2)c(OC)c1	none (no result: ALR inh)
COc1cc(/C=C(\C#N)C(=O)c2c(C)[nH]c3ccccc23)cc(OC)c1OC	ALR inh 96.2
COc1cc(/C=N/Nc2nncn2/N=C/c2ccc(O)c(OC)c2)ccc1O	ALR inh 99
COc1ccccc1NC(=O)C1=C(C)Nc2nnnn2C1c1cc(Br)ccc1OC (stereo not drawn)	none (no result: ALR inh)
CCn1c2ccccc2c2c3ncc4cccn4c3ccc21	AHR activator 66
CCCCc1ccc(NC(=S)NCCN2CCOCC2)cc1	Mot1-301 SUMO 731.4
CC1CCC2(CC1)NC(=S)N(c1ccccc1)N2 (stereo not drawn)	ALR inh 93
O=C(COC(=O)c1ccc2c(c1)OCO2)NC1CCCCC1	none
Cc1cc(Cl)ccc1NC(=O)CN1C(=O)C(=O)N(C2CCCC2)C1=O	none (no result: ALR inh)
CCOC(=O)CSc1ccc(C(=O)Nc2ccc(Cl)cc2)cn1	AHR activator 57.6
CC(C)(C)OC(=O)C[C@H]1C/C=C\C[C@H](CC(=O)NCCO)C(=O)NC[C@@H](c2ccccc2)OC1=O	none
O=C1NCCCc2c1oc1cc(Br)c(O)c(Br)c21	ALR inh 98.8

Assay outcomes: PubChem BioAssay, several laboratories
